According to PubChem BioAssay (EPA / NIEHS):
Activity calls are given as the source filed them. The calls were made as follows: active = hit-call score of the fitted dose curve at least 0.9, where 1 is the maximum; inactive = score below 0.9.

Legend:
[1] = target: Paired box protein Pax-6 (Homo sapiens) (UniProt P26367); experiment: ATG_Pax6_CIS: Attagene CIS-FACTORIAL HepG2 Assay for human Paired Box 6 (PAX6) (AID 2282956); details: HepG2 CIS-FACTORIAL PAX6 reporter transcription, RNA readout; actives raise or lower the signal
In short: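 Values derive from bidirectional curve fitting of reporter mRNA signal relative to DMSO. HepG2 cells bearing transfected cis-regulated MRTUs were exposed for 24 h; transcripts were read by RT-PCR and capillary electrophoresis.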

[2] = ATG_PXRE_CIS: Attagene CIS-FACTORIAL HepG2 Assay for human Pregnane X Receptor Element (PXRE) (AID 2282957); details: HepG2 Attagene CIS-FACTORIAL PXRE reporter, mRNA; actives raise or lower the signal
In short: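 Using HepG2 transfected with multiple reporter transcription units, endogenous factor-driven transcription was scored as reporter mRNA after 24 h exposure.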

[3] = ATG_PPRE_CIS: Attagene CIS-FACTORIAL HepG2 Assay for human Peroxisome Proliferator-activated Response Element (PPRE) (AID 2282958); details: HepG2 PPRE cis-element reporter, Attagene transcription factor profiling; actives raise or lower the signal
In short: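 DMSO served as negative control and baseline for bidirectional curve fitting. Signal came from PPRE-regulated reporter mRNA in HepG2 cells, measured 24 h post-dosing by RT-PCR, 6-FAM primer extension and capillary electrophoresis.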

[4] = ATG_RORE_CIS: Attagene CIS-FACTORIAL HepG2 Assay for human RAR-related Orphan Receptor Element (RORE) (AID 2282959); details: HepG2 Attagene cis-factorial RORE reporter, mRNA; actives raise or lower the signal
In short: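 Transfect HepG2 with MRTUs; treat 24 h; extract RNA; RT with oligo(dT); PCR with reporter-specific primers; 6-FAM primer extension; HpaI digest 2 h at 37 C; capillary electrophoresis. Fit vs DMSO, bidirectional.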

[5] = ATG_Sox_CIS: Attagene CIS-FACTORIAL HepG2 Assay for human SRY-box transcription factor (SOX) (AID 2282960); details: HepG2 Attagene cis-factorial SOX reporter, mRNA; actives raise or lower the signal
In short: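 Fluorescence-labelled cDNA fragments from reporter transcripts, sized by CE, give the signal. Cells: HepG2, transiently transfected with cis-regulated reporter units. Exposure 24 h; DMSO negative control; bidirectional curve fitting.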

[6] = ATG_SREBP_CIS: Attagene CIS-FACTORIAL HepG2 Assay for human Sterol Regulatory Element Binding (SREBP) (AID 2282962); details: HepG2 Attagene cis-factorial SREBP reporter, mRNA; actives raise or lower the signal
In short: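 Values derive from bidirectional curve fitting with DMSO as baseline. The underlying measurement is reporter mRNA from cis-element-regulated units in transiently transfected HepG2, quantified by RT-PCR and capillary electrophoresis after 24 h exposure.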

[7] = target: Signal transducer and activator of transcription 3 (Homo sapiens) (UniProt P40763); experiment: ATG_STAT3_CIS: Attagene CIS-FACTORIAL HepG2 Assay for human Signal Transducer and Activator of Transcription 3 (STAT3) (AID 2282963); details: HepG2, Attagene cis-factorial STAT3 reporter transcription; actives raise or lower the signal
In short: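 Readout is reporter transcript quantified by RT-PCR and capillary electrophoresis, with 6-FAM primer extension and HpaI digestion. Total RNA is taken 24 h after dosing transiently transfected HepG2 carrying cis-regulated reporter units. Bidirectional fit against DMSO.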

[8] = ATG_TA_CIS: Attagene CIS-FACTORIAL HepG2 Assay for human TA Basal Promoter (AID 2282964); details: HepG2 Attagene CIS-factorial TA basal promoter reporter; actives raise or lower the signal
In short: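 Fluorescence from labelled RT-PCR reporter fragments, separated by capillary electrophoresis, gives the signal. Cells: HepG2 transiently carrying multiple reporter units, 24 h chemical dosing. Gain or loss relative to DMSO.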

[9] = ATG_TCF_b_cat_CIS: Attagene CIS-FACTORIAL HepG2 Assay for human T-Cell-Factor with beta-catenin (TCF/b-cat) (AID 2282965); details: HepG2 TCF/beta-catenin cis-reporter transcription, actives raise or lower the signal
In short: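 Measured: reporter mRNA in HepG2 transiently transfected with cis-promoter reporter units, 24 h after chemical addition. Fitting was bidirectional, DMSO as negative control.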

[10] = target: Transcription factor Sp1 (Homo sapiens) (UniProt P08047); experiment: ATG_Sp1_CIS: Attagene CIS-FACTORIAL HepG2 Assay for human Specificity Protein 1 (Sp1) (AID 2282961); details: HepG2 Sp1 cis-reporter transcription, actives raise or lower the signal
In short: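 Chemicals are dosed onto HepG2 cells transfected with multiple cis-promoter reporter constructs, and after 24 h reporter RNA is reverse-transcribed, PCR-amplified and resolved by capillary electrophoresis for fluorescence quantitation; activity is scored up or down against DMSO.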

Measured: AC50

Paired box protein Pax-6 (Homo sapiens), sequence (P26367 whole entry, looked up): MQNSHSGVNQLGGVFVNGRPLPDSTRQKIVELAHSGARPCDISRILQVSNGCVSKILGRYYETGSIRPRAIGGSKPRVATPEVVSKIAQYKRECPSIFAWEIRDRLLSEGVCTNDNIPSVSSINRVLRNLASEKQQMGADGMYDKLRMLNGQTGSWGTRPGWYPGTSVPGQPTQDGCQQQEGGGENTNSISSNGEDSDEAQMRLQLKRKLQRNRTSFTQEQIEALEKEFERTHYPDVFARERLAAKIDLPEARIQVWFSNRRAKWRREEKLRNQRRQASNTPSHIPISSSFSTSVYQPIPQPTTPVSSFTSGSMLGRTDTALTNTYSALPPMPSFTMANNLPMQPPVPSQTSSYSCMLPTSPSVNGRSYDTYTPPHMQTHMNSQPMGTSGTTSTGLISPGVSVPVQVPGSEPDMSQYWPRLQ
Signal transducer and activator of transcription 3 (Homo sapiens), sequence (P40763 whole entry, looked up): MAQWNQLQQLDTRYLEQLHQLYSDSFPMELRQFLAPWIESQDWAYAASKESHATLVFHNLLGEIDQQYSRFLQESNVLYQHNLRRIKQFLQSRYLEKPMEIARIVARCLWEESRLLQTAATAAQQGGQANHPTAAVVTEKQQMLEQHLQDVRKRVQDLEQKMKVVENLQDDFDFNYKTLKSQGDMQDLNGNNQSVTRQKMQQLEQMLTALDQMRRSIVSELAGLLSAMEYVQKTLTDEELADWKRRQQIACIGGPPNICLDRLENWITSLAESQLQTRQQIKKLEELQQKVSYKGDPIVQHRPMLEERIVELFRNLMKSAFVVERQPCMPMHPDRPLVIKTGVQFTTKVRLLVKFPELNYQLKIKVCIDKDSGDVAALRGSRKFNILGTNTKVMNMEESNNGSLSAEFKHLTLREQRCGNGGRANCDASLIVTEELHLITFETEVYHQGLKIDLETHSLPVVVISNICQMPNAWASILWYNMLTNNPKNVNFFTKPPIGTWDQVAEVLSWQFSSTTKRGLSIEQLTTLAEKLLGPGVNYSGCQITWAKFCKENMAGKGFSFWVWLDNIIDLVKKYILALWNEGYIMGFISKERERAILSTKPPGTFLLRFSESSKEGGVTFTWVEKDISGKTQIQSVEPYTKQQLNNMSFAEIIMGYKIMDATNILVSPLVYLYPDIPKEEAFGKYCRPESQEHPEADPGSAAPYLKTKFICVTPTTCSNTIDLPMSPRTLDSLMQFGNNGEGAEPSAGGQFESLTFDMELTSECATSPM
Transcription factor Sp1 (Homo sapiens), sequence (P08047 whole entry, looked up): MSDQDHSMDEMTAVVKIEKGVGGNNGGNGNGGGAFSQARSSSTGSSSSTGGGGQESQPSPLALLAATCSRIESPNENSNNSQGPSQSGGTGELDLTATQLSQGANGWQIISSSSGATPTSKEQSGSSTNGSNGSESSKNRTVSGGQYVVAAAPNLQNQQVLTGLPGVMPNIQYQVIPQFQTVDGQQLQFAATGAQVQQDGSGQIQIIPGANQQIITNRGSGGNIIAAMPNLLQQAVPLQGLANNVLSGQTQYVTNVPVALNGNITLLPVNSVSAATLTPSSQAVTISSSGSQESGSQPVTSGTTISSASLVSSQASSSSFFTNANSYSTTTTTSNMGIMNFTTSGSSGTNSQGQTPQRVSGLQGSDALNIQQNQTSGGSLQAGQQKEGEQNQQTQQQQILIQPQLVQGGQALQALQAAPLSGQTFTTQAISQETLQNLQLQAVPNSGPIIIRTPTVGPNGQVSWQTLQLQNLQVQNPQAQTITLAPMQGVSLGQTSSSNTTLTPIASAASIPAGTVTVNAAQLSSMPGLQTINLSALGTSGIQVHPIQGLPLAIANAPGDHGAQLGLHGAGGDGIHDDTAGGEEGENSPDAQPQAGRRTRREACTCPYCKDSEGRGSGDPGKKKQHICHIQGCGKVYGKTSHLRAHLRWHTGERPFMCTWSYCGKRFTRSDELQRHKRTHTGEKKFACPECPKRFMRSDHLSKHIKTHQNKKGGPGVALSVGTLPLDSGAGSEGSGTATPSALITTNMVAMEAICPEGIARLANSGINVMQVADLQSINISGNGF

CCCC(=O)c1ccccc1
not listed: [10]
inactive: all other assays above

CC(C)C[C@H](NC(=O)OCC1c2ccccc2-c2ccccc21)C(=O)O
active: [2] 28.2 µM | [3] 14.7 µM | [6] 69.1 µM
not listed: [5]
inactive: all other assays above

CCOC(=O)C(C#N)=C(c1ccccc1)c1ccccc1
inactive: [5] | [7]
active: [1] 35.1 µM | [2] 1.39 µM | [3] 154 µM | [4] 17.4 µM | [6] 33.3 µM | [8] 23.5 µM

COC(=O)Nc1ccc(Cl)c(Cl)c1
active: [2] 100 µM | [9] 26.4 µM
not listed: [5]
inactive: all other assays above

CCCCCCCCCCCC(=O)OC[C@@H](O)[C@H]1OC[C@H](O)[C@H]1O
not listed: [8]
inactive: all other assays above

CCCCCCOC(=O)CCC
active: [2] 24.8 µM
not listed: [8]
inactive: all other assays above

CCc1cc(C(C)(C)C)c(O)c(C(C)(C)C)c1
active: [2] 8.94 µM | [6] 59.9 µM
not listed: [9] | [10]
inactive: all other assays above

CCC(C)c1cc([N+](=O)[O-])cc([N+](=O)[O-])c1OC(=O)OC(C)C (stereo not given)
active: [1] 25.9 µM | [2] 0.731 µM | [6] 25.1 µM | [7] 100 µM
not listed: [5]
inactive: all other assays above

Nc1ccc(Cl)c([N+](=O)[O-])c1
active: [2] 37.6 µM
not listed: [8]
inactive: all other assays above

[O-]n1ccccc1=S.[O-]n1ccccc1=S.[Zn+2]
not listed: [10]
inactive: all other assays above

OCc1ccc(Cl)cc1Cl
not listed: [9] | [10]
inactive: all other assays above

CCc1cc(Cc2cc(CC)cc(C(C)(C)C)c2O)c(O)c(C(C)(C)C)c1
active: [1] 16.6 µM | [2] 0.0355 µM | [3] 11.1 µM | [4] 18.1 µM | [10] 11.1 µM
inactive: [5] | [6] | [7] | [9]

CCOC(=O)CCc1ccccc1
not listed: [10]
inactive: all other assays above

CN(C)CCOC(C)(c1ccccc1)c1ccccn1 (stereo not given)
active: [2] 100 µM
not listed: [5]
inactive: all other assays above

CCCCCCOC(=O)C(C)C
not listed: [5]
inactive: all other assays above

NC(=S)NNC(N)=S
not listed: [5] | [8]
inactive: all other assays above

CC1(C)COCN1
not listed: [5]
inactive: all other assays above

Cc1ccc(S(N)(=O)=O)cc1
not listed: [4]
inactive: all other assays above

C1CCOC1
active: [2] 37.3 µM
not listed: [4]
inactive: all other assays above

N[C@@H](Cc1cc(I)c(Oc2cc(I)c(O)c(I)c2)c(I)c1)C(=O)O
active: [2] 6.42 µM | [3] 22.1 µM | [6] 22.7 µM
not listed: [4] | [10]
inactive: all other assays above
